According to PubChem BioAssay (NCATS):
A number with no mark means an inactive call. Records with an inconclusive call do not appear. A call without a number means that no potency is given here. Active and inactive are the calls of the source. Unless noted, the call rests on the fitted dose curve; in most records, active means well fitted curve in either direction with a large enough effect (not every such curve was filed as active); inconclusive means small, poorly fitted or top-dose-only effect, or another doubt; inactive means flat fitted curve, though single readings scatter.

What was measured:
[1] = AP1 Signaling Pathway (AID 357); details: ME-180 AP-1-bla reporter, EGF-induced, beta-lactamase ratio, 5 h; at 7.69 µM (top of the series) unless noted;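 further: ME-180 reporter cells stimulated with EGF at its EC50 level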
Method in brief: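 Cells are seeded overnight, exposed to compound titrations and an EC50 level of EGF for 5 hours at 37 °C, then loaded with CCF4 dye for 2.5 hours. Beta-lactamase activity under the AP-1 element is read as a blue/green ratio.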

[2] = biological target: Cytochrome P450 1A2 (Homo sapiens) (UniProt P05177); assay: p450-cyp1a2 (AID 410; calls by dose curve; further: potency means the concentration at half of the fitted maximal effect)
Method in brief: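 20nM CYP1A2 with 100uM Luciferin-ME (at Km) in 100mM KPO4; compound preincubated 10 min, NADPH regeneration added, 60 min at room temperature. Luciferin quantified by luminescence after detection reagent; normalized to 57 uM furafylline.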

[3] = NFAT Signaling Pathway (AID 444); details: Jurkat NFAT-bla M1, carbachol, beta-lactamase ratio, 5 h; at 7.69 µM (top of the series) unless noted;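 further: carbachol stimulus at about its EC50 of 1 µM final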
Method in brief: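 Jurkat cells with NFAT-driven β-lactamase reporter and co-expressed M1 receptor, stimulated with carbachol (final 1 uM, ~EC50), compound titration, 5 h at 37 °C. CCF4 loaded 1 h at RT; 460/530 nm ratio gave %activity and AC50.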

[4] = Stat Signaling Pathway (AID 446); details: ME-180 SIE beta-lactamase reporter, IL-6 stimulated, 5 h; at 7.69 µM (top of the series) unless noted;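 further: ME-180 cervical cancer cells given 40 pM IL-6 alongside compound; SIE-controlled beta-lactamase reporter measured as 460/530 nm FRET emission ratio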
Method in brief: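 Reporter line: ME-180 cervical carcinoma, SIE-beta-lactamase. Treatment: compound with 40 pM IL-6, 5 hrs, 37 C, in low-serum OPTI-MEM with 10 mM HEPES pH 7.3. Detection: 460/530 nm fluorescence.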

[5] = biological target: Glucocorticoid receptor (Homo sapiens) (UniProt P04150); assay: GR-GFP Redistribution (AID 450;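 active means compounds whose dose series gives a full or clear partial fitted curve of increased nuclear translocation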; further: potency means the concentration at half of the fitted maximal effect); details: U2OS GR-GFP nuclear translocation, laser cytometry, 2 h
[6] = biological target: Glucocorticoid receptor (Homo sapiens) (UniProt P04150); assay: GR-EFC Redistribution (AID 451; calls by dose curve; further: potency means the concentration at half of the fitted maximal effect); details: CHO-K1 GR-EFC translocation, beta-gal luminescence, 2 h
Method in brief: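 CHO-K1 cells expressing nuclear EA and GR-ED fragments of b-gal; compounds titrated up to 46 uM final, 2 h at 37 C. GR nuclear translocation read as complemented b-gal luminescence after 1 h RT detection.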

[7] = biological target: Mitogen-activated protein kinase 10 (Mus musculus) (UniProt Q61831); assay: JNK3 AlphaScreen Assay (AID 530);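 further: kinase came from lysate of stimulated human HepG2 cells; signal reports phosphorylation of biotinylated GST-cJun 1-79 at Ser73 with 10 µM ATP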
Method in brief: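 Pre-activated (IL-1β/TNFα) JNK3 in HepG2 lysates phosphorylates biotin-GST-cJun(1-79), 10 uM ATP; anti-phospho-cJun(Ser73) AlphaScreen read at room temperature, pH 7.6 Tris buffer. Compounds pre-incubated 15 min as titrations.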

[8] = biological target: 3',5'-cyclic-AMP phosphodiesterase 4B (Homo sapiens) (UniProt Q07343); assay: qHTS Assay for Inhibitors of PDE-IV (AID 607; active means well fitted activation curve with a large enough effect in the main read-out, with a control signal flat, not every such curve was filed as active)
Method in brief: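 Cell-based read-out of cAMP via a modified cyclic nucleotide-gated channel and membrane potential dye (535/590 nm) in HEK293 cells expressing PDE4 endogenously. Compounds tested up to 22.9 uM final; 100 uM RO 20-1724 reference.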

[9] = biological target: Cytochrome P450 3A4 (Homo sapiens) (UniProt P08684); assay: qHTS Assay for Activators of Cytochrome P450 3A4 (AID 885; active means well fitted curve in the direction sought with a large enough effect; an effect the other way counts as inactive or inconclusive; further: nearly all actives have a fitted effect of over 65% in size)
Method in brief: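 Signal was normalized against complete inhibition by 57 uM ketoconazole. The reaction used 20nM CYP3A4 with 25uM Luciferin-PPXE, 10-min compound preincubation and a 60-min NADPH-supported step at RT.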

[10] = biological target: Cytochrome P450 2C19 (Homo sapiens) (UniProt P33261); assay: qHTS Assay for Inhibitors and Substrates of Cytochrome P450 2C19 (AID 899; active means well fitted curve in the direction sought with a large enough effect; an effect the other way counts as inactive or inconclusive; further: nearly all actives have a fitted effect of over 60% in size)
Method in brief: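 Signal comes from luciferase acting on luciferin released by CYP2C19-mediated hydroxylation of Luciferin-H EGE, 10uM (KM). Assay mix: 5nM enzyme, 50mM KPO4; 60 min at 37C with NADPH regeneration. Data normalized against 57uM ketoconazole.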

[11] = biological target: Muscarinic acetylcholine receptor M1 (Rattus norvegicus) (UniProt P08482); assay: qHTS Assay for Antagonists of Acetylcholine Muscarinic M1 Receptor: Kinetic Measurement of Intracellular Calcium Response (AID 943; active means well fitted curve in the direction sought with a large enough effect; an effect the other way counts as inactive or inconclusive; further: nearly all actives have a fitted effect of over 75% in size)
Method in brief: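 CHO cells expressing rat M1 receptor, Fluo-4 loaded, preincubated 10 min with compound, then stimulated with EC80 carbachol (100 nM final). Kinetic calcium fluorescence over 4 min; response taken as peak over basal signal.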

[12] = biological target: Muscarinic acetylcholine receptor M1 (Rattus norvegicus) (UniProt P08482); assay: qHTS Assay for Antagonists of Acetylcholine Muscarinic M1 Receptor: Measurement of IP-One Response (AID 944; active means well fitted curve in the direction sought with a large enough effect; an effect the other way counts as inactive or inconclusive; further: nearly all actives have a fitted effect of over 75% in size)
Method in brief: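 CHO cells stably expressing rat M1, pretreated 10 min with compound, then stimulated 30 min with carbachol at EC80 (200 nM) in LiCl-containing buffer pH 7.4; IP1 accumulation read by HTRF competition (665/620 nm).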

[13] = biological target: Pyruvate kinase (Leishmania mexicana) (UniProt Q27686); assay: qHTS Validation Assay for Inhibitors of Leishmania Mexicana Pyruvate Kinase (AID 945; active means well fitted curve in the direction sought with a large enough effect; an effect the other way counts as inactive or inconclusive)
Method in brief: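 The enzyme is a highly purified E451W mutant of LmPYK used at 0.2 nM. It converts 0.5 mM PEP and 0.1 mM ADP over 1 h at room temperature; product ATP is quantified by luciferase luminescence relative to DMSO controls.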

[14] = biological target: Pyruvate kinase PKM (Homo sapiens) (UniProt P14618); assay: qHTS Assay for Activators of Human Muscle Pyruvate Kinase (AID 954; active means well fitted curve in the direction sought with a large enough effect, not every such curve was filed as active)
Method in brief: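 Human PKM2 activity is measured as ATP generation, detected by luciferase-coupled luminescence. The enzyme (0.1 nM) acts on 0.5 mM PEP and 0.1 mM ADP for 1 h at ambient temperature; data are normalized to uninhibited and full-inhibition wells.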

[15] = biological target: Alpha-galactosidase A (Homo sapiens) (UniProt P06280); assay: Counterscreen for Glucocerebrosidase Inhibitors: qHTS Assay for Human alpha-Galactosidase at pH 4.5 (AID 992; active means well fitted curve in the direction sought with a large enough effect; an effect the other way counts as inactive or inconclusive)
Method in brief: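 Quantitative HTS: compounds tested from 0.7 nM up to 77 uM against 2 nM enzyme with 80 uM 4-MU alpha-D-galactopyranoside. The 20 min room-temperature reaction is stopped with 1M NaOH/1M glycine, pH 10.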

[16] = biological target: alpha-glucosidase (Oryza sativa, rice) (UniProt Q653V4); assay: Counterscreen for Glucocerebrosidase Inhibitors: qHTS Assay for Rice alpha-Glucosidase at pH 5.0 (AID 997; active means well fitted curve in the direction sought with a large enough effect; an effect the other way counts as inactive or inconclusive; further: potency means the concentration at half of the fitted maximal effect)
Method in brief: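 Rice alpha-glucosidase (4 nM final) with 400 uM 4-methylumbelliferyl-alpha-D-glucopyranoside in citrate buffer pH 5.0, 20 min at room temperature, stopped at pH 10; fluorescence 365/440 nm, compounds 0.7 nM–77 uM, AC50 from Hill fits.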

[17] = qHTS Assay for Identification of Small Molecule Agonists for Thrombopoietin (TPO) Signaling Pathway (AID 917; active means well fitted curve in the direction sought with a large enough effect; an effect the other way counts as inactive or inconclusive)
Method in brief: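 Murine Ba/F3 cells stably expressing human TPO receptor and a Glycoprotein IIb promoter–luciferase reporter were IL-3-starved overnight, then treated with compounds plus TPO (26 pM final, its EC50) for 24 hrs at 37 C; luminescence was read.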

[18] = biological target: Cytochrome P450 2D6 (Homo sapiens) (UniProt P10635); assay: qHTS Assay for Inhibitors and Substrates of Cytochrome P450 2D6 (AID 891; active means well fitted curve in the direction sought with a large enough effect; an effect the other way counts as inactive or inconclusive;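 further: luciferin methyl ether substrate demethylated by CYP2D6 with NADPH regeneration; nearly all actives have a fitted effect of over 60% in size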)
Method in brief: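 Human CYP2D6 (5 nM) with 30 uM Luciferin-ME EGE (at Km) in 100 mM KPO4, compound preincubated 10 min, then NADPH regeneration system for 60 min at room temperature. Luciferin read by luminescence; normalized to 1.43 uM quinidine.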

Cytochrome P450 1A2 (Homo sapiens), sequence (P05177 whole entry, looked up): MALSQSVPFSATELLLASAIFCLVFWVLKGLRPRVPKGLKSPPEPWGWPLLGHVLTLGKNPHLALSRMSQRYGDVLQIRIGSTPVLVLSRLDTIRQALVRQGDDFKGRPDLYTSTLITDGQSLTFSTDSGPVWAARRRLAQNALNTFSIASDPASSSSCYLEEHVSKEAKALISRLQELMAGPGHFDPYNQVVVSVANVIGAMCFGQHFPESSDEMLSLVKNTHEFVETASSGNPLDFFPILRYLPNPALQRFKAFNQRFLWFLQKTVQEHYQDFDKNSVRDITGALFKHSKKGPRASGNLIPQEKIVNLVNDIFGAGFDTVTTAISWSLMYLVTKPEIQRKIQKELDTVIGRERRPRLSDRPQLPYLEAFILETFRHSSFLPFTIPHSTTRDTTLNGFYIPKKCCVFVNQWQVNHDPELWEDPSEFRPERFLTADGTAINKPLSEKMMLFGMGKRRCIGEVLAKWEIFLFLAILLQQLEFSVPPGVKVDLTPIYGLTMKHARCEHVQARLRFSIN
Alpha-galactosidase A (Homo sapiens), sequence (P06280 whole entry, looked up): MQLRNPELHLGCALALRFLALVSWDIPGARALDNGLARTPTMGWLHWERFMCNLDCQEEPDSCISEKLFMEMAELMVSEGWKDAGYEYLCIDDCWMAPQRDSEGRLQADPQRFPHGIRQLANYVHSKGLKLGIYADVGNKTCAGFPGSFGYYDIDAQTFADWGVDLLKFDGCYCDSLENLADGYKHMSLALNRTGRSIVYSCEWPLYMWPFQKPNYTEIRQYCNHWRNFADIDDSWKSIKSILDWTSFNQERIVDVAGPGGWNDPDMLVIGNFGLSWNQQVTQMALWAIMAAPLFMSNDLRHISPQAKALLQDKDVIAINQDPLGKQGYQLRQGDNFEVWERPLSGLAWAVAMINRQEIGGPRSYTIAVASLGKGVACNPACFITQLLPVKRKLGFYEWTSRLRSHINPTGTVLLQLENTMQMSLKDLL
Cytochrome P450 2D6 (Homo sapiens), sequence (P10635 whole entry, looked up): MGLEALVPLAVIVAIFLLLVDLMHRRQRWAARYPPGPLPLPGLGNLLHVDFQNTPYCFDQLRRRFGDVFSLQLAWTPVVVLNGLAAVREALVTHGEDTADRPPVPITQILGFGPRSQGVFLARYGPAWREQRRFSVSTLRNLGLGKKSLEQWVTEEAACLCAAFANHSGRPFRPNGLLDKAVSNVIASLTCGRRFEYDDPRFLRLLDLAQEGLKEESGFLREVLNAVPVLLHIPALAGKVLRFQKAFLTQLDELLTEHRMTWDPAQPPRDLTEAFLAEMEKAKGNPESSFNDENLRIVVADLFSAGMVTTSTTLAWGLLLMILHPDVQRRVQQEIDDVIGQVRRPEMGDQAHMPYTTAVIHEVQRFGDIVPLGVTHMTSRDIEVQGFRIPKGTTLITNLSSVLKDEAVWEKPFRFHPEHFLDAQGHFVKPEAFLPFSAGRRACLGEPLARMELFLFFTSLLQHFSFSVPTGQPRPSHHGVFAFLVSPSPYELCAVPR
Pyruvate kinase (Leishmania mexicana), sequence (Q27686 2-499 E452W): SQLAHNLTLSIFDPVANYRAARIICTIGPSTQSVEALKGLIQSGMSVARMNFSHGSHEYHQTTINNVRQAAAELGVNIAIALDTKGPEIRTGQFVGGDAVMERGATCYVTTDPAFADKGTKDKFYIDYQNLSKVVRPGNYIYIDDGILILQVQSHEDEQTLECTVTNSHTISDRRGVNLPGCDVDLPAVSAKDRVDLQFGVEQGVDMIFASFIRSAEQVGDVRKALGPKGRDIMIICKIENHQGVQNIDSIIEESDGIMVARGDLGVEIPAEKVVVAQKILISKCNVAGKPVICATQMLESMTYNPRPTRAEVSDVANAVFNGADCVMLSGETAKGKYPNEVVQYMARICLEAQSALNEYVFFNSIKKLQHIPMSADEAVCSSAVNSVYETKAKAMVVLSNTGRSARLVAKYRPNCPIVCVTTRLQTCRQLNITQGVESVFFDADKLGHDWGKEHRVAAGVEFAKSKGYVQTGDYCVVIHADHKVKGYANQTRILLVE
Cytochrome P450 3A4 (Homo sapiens), sequence (P08684 whole entry, looked up): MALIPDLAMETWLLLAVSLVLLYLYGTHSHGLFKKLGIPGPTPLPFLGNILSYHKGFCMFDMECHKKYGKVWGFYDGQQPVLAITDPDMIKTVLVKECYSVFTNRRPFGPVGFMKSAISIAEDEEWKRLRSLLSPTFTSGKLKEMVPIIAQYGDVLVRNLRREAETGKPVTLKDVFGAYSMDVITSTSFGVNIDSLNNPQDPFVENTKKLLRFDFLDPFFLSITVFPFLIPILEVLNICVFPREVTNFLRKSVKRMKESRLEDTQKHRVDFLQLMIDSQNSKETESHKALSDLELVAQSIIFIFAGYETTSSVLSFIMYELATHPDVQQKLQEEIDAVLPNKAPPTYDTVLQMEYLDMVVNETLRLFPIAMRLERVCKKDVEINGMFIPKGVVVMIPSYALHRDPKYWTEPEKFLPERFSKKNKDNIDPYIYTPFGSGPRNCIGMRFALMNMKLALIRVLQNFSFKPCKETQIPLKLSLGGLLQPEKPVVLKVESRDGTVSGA
3',5'-cyclic-AMP phosphodiesterase 4B (Homo sapiens), sequence (Q07343 whole entry, looked up): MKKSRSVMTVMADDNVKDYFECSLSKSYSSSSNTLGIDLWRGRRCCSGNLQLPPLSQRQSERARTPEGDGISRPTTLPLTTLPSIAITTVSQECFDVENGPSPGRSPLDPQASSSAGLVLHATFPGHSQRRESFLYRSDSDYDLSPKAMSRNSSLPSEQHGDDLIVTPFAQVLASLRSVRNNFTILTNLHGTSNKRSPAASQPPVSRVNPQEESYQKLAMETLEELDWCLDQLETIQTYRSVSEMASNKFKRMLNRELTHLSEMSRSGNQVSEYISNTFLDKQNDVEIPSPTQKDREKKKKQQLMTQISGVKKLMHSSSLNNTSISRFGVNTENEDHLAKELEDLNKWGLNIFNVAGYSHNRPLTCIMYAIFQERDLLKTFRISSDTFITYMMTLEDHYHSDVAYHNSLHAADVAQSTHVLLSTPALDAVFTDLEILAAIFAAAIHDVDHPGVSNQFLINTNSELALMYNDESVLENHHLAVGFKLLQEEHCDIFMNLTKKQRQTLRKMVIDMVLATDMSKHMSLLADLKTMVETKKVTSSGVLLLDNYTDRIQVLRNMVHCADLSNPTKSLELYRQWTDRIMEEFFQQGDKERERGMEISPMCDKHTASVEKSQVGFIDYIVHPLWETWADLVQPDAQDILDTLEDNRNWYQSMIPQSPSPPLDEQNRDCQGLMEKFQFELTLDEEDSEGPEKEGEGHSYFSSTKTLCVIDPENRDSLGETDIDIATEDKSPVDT
Muscarinic acetylcholine receptor M1 (Rattus norvegicus), sequence (P08482 whole entry, looked up): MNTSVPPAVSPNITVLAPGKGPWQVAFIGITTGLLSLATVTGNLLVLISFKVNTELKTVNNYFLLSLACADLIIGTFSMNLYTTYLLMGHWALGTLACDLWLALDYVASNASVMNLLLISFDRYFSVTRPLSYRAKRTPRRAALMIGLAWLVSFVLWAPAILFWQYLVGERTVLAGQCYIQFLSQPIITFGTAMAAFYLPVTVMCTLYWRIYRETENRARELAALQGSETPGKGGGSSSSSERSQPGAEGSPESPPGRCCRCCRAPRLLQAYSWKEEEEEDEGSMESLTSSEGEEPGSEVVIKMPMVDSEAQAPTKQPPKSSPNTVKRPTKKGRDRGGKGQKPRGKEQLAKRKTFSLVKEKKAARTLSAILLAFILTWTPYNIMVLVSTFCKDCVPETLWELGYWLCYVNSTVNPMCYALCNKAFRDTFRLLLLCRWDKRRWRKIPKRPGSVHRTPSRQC
Glucocorticoid receptor (Homo sapiens), sequence (P04150 whole entry, looked up, the tested form may be a part): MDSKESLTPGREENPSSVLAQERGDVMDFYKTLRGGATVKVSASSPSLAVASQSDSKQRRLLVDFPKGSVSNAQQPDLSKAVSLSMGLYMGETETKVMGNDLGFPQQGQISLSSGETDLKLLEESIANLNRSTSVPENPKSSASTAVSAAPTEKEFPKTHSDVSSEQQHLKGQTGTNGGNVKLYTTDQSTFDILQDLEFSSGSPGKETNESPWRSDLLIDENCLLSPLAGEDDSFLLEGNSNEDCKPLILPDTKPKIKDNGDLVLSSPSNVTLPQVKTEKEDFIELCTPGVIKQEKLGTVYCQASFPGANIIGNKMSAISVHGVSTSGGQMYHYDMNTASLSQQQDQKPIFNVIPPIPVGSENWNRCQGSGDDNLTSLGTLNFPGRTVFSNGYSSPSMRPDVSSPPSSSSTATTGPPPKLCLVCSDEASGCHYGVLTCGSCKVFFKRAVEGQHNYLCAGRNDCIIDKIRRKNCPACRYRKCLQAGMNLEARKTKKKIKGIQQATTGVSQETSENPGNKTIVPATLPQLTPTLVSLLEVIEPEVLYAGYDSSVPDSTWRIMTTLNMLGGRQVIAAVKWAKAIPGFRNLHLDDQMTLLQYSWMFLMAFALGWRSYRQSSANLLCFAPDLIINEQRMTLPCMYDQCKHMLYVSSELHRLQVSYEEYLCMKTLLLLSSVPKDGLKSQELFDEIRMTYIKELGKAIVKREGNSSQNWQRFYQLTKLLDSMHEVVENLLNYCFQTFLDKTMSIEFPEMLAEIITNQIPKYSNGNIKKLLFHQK
Pyruvate kinase PKM (Homo sapiens), sequence (P14618 whole entry, looked up): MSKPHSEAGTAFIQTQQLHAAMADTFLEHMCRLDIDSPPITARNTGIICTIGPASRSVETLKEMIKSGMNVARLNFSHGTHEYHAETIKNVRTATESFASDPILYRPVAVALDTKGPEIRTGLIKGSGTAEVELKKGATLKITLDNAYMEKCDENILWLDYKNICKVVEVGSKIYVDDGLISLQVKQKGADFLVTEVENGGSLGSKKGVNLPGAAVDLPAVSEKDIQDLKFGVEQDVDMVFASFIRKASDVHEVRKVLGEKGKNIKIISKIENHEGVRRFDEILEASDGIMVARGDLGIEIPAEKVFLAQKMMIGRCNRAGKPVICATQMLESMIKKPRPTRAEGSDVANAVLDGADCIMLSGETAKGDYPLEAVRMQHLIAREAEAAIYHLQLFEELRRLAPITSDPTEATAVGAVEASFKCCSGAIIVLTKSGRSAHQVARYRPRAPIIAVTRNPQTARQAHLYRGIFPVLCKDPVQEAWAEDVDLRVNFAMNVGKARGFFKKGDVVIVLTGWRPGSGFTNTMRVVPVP

Structure (SMILES) | activity change, negative = inhibition [1] | Potency [2] | activity change, negative = inhibition [3] | activity, negative = inhibition [4] | Potency [5] | Potency [6] | Potency [7] | Potency [8] | Potency [9] | Potency [10] | Potency [11] | Potency [12] | outcome [13] | outcome [14] | outcome [15] | Potency [16] | outcome [17] | Potency [18]
CN[C@]1(C)[C@@H]2CC[C@@H](C2)C1(C)C | -7.63% [at 38 µM] | inactive | -5.79% [at 38 µM] | -12.2% [at 38 µM] | > 46 µM | > 46 µM | inactive | inactive | inactive | inactive | inactive | inactive | inactive | inactive | inactive | inactive |  | 
NC(N)=N[C@H](CCC(=O)O)C(=O)O | -11% [at 38 µM] | inactive | -4.2% [at 38 µM] | 0.861% [at 38 µM] | > 46 µM | > 46 µM | inactive | inactive | inactive |  | inactive | inactive | inactive | inactive | inactive | inactive | inactive | 
CC[C@H](C)C(=O)O[C@@H]1CCC=C2C=C[C@H](C)[C@@H](CC[C@H]3C[C@@H](O)CC(=O)O3)[C@H]21 | -28.7% [at 38 µM] | inactive | 6.96% [at 38 µM] | 10.1% [at 38 µM] | > 46 µM | > 46 µM | inactive | inactive |  | inactive |  |  |  |  |  |  |  | inactive
C=CC[C@@H](C(=O)O)c1ccccc1 | 2.31% | inactive | 9.16% | 8.67% | > 46 µM | > 9.22 µM | inactive | inactive |  | inactive |  |  |  |  |  |  |  | 
CCNC(=O)[C@@H]1O[C@@H](n2cnc3c(NCc4ccccc4)ncnc32)[C@@H](O)[C@H]1O | -7.35% [at 38 µM] | inactive | 17% [at 38 µM] | -20.4% [at 38 µM] | > 46 µM | > 46 µM | inactive | inactive |  | inactive |  |  |  |  |  |  |  | inactive
C[C@]12C=CC(=O)C=C1CC[C@@H]1[C@H]3C[C@@H](O)[C@](O)(C(=O)CO)[C@]3(C)C[C@H](O)[C@]12F | -12.2% [at 38 µM] | inactive | -3.19% [at 38 µM] | -15.9% [at 38 µM] | 0.223 µM (active) | 0.273 µM (active) | inactive | inactive |  |  |  |  |  |  |  |  |  | inactive
NNC(=O)CNc1cccc(Br)c1 | -0.367% | 501 nM (active) | -6.61% | -6.81% | > 46 µM | > 9.22 µM | inactive | inactive | inactive |  |  |  |  |  |  |  |  | 
Nc1nc(N)c2nc(CNc3ccc(C(=O)N[C@H](CCC(=O)O)C(=O)O)cc3)cnc2n1 | 1.47% [at 38 µM] | inactive | 13.5% [at 38 µM] | -0.643% [at 38 µM] | > 46 µM | > 46 µM | inactive | inactive |  |  |  |  | inactive | inactive | inactive | inactive | inactive | 
CC1=C(\C=C/C(C)=C/C=C\C(C)=C\C(=O)Nc2ccc(O)cc2)C(C)(C)CCC1 | -16.4% [at 38 µM] | inactive | -17.1% [at 38 µM] | -11.2% [at 38 µM] | > 46 µM | > 46 µM | inactive | inactive |  |  |  |  |  |  |  |  |  | inactive
OC[C@@H]1NC[C@@H](O)[C@H]1O | 0.107% [at 38 µM] | inactive | 8.18% [at 38 µM] | -5.61% [at 38 µM] | > 46 µM | > 46 µM | inactive | inactive |  |  |  |  | inactive | inactive |  | 12.6 µM (active) | inactive | 
